Experimental findings from PubChem BioAssay (EPA / NIEHS) are described below.

Structures are written as SMILES. Results filed as inconclusive are left out. Some structures have more than one record in an assay (separate samples or runs), and their calls can disagree. The source made the active and inactive calls. The calls were made as follows: active = hit-call score of the fitted dose curve at least 0.9, where 1 is the maximum; inconclusive = response in the unintended direction; inactive = score below 0.9.

Chain of human Peroxisome Proliferator-activated Receptor alpha (PPARa), PPARA (gene 5465) (Q07869 whole entry, looked up): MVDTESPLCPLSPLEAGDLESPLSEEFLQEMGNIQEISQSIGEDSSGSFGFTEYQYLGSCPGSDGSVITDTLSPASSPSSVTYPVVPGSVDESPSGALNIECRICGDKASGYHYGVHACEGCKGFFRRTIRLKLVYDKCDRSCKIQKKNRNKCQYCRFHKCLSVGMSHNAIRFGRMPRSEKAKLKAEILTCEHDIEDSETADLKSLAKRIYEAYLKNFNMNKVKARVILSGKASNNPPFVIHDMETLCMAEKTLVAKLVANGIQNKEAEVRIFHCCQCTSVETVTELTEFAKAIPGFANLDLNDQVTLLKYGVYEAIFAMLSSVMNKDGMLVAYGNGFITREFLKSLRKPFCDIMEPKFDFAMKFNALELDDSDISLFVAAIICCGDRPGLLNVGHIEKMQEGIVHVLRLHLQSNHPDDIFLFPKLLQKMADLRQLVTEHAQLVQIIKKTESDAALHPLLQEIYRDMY

For this test, the target named is human Peroxisome Proliferator-activated Receptor alpha (PPARa), PPARA (gene 5465) (UniProt Q07869). Description: NVS_NR_hPPARa: NovaScreen (NVS) Nuclear Receptor Binding Assay for human Peroxisome Proliferator-activated Receptor alpha (PPARa) (AID 2283359).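 Also: activity means loss of TR-FRET signal versus DMSO baseline.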 As to the method:
NVS_NR_hPPARa is a biochemical, single-readout assay that uses extracted gene-proteins in a cell-free assay. Measurements were taken 1 hour after chemical dosing in a 384-well plate.NVS_NR_hPPARa is one of one assay component(s) measured or calculated from the NVS_NR_hPPARa assay. It is designed to make measurements of fluorescent resonance energy transfer, a form of binding reporter, as detected with fluorescent resonance energy transfer signals by Time-Resolved Fluorescence Resonance Energy Transfer (TR-FRET) technology.Data from the assay component NVS_NR_hPPARa was analyzed into 1 assay endpoint. This assay endpoint, NVS_NR_hPPARa, was analyzed in the positive analysis fitting direction relative to DMSO as the negative control and baseline of activity. Using a type of binding reporter, loss-of-signal activity can be used to understand changes in the binding as they relate to the gene PPARA. Furthermore, this assay endpoint can be referred to as a primary readout, because the performed assay has only produced 1 assay endpoint. To generalize the intended target to other relatable targets, this assay endpoint is annotated to the nuclear receptor intended target family, where the subfamily is non-steroidal.
Binding assays used specific radioligands (tritiated, iodinated) with non-radioactive competitive displacement ligands in agonist or antagonist protocols (as indicated) and various reference compounds and inhibitors to titrate specific binding to receptors and transporters. Most enzyme assays (CYPs, kinases, phosphatases, proteases, HDACs) used recombinant protein and specific substrates (fluorescence mostly, some colorimetric and radioactive) and inhibitors, followed by a biochemical separation of substrate and product. All assays for the biochemical HTS were initially run in duplicate at a single concentration (10 uM for CYP450 assays and 25 uM for all others). […] Each assay was run with positive and negative controls, and concurrent controls on every plate. The follow-up (secondary) screen tested active chemical-pairs in concentration series, as well as a few additional assays not tested in the primary screen, some selected negative inactives, and several cases re-run in the concentration series for confirmatory purposes.
For the molecule `O=C(O)C(F)(F)C(F)(F)C(F)(F)C(F)(F)C(F)(F)C(F)(F)F`, the call was inactive.

The term AC50 denotes the concentration giving half of the maximal activity seen. With `COc1cc(-c2ccc(N)c(OC)c2)ccc1N`, the result was inactive and the AC50 was 14.1 µM (active).

`CCCCCCCCSC(=O)Oc1cc(Cl)nnc1-c1ccccc1`: the molecule was called inactive.

Turning to `CC(=O)C=C(C)C`, the outcome was inactive.

Regarding `C=C(C)C(=O)[O][Sn]([CH2]CCC)([CH2]CCC)[CH2]CCC`, the molecule was called inactive.

For the molecule `O=C1C2(Cl)C3(Cl)C4(Cl)C(Cl)(Cl)C5(Cl)C3(Cl)C1(Cl)C5(Cl)C24Cl` (centres undefined), the molecule was classed as inactive.

Take `COP(=O)(OC)O/C(=C\Cl)c1cc(Cl)c(Cl)cc1Cl`: the outcome was inactive.

As for `Clc1ccc(COC(Cn2ccnc2)c2ccc(Cl)cc2Cl)cc1` (centres undefined), the AC50 was 39.8 µM (active).

On to `CCCCCCCCc1ccc(O)cc1`, for which the molecule was called inactive.

For `COP(=S)(OC)Oc1ccc(Sc2ccc(OP(=S)(OC)OC)cc2)cc1`, the AC50 was 12.7 µM (active).

In the case of `CC(C)(c1ccccc1)c1ccc(O)c(C(C)(C)c2ccccc2)c1`, the call was inactive.

As for `Oc1ccc(-c2ccccc2)cc1`, the result was inactive.

Take `C=CCc1ccc(OC)cc1`: the molecule was called inactive.
